Records with an inconclusive call do not appear. Calls of active or inactive are those of the source. Unless noted, calls come from the whole dose curve; as a rule, active = well fitted curve in the direction sought with a large enough effect in the repeat runs; inconclusive = weak or mixed curves; inactive = no such curve, though single readings can be large; an effect the other way counts as inactive or inconclusive.
Key:
[1] = qHTS assay to identify small molecule antagonists of the estrogen related receptor (ERR) signaling pathway from Tox21 library - cell viability counter screen (AID 1224834); note: nearly all actives have a fitted effect of over 30% in size
How it was run: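 ERR cells, 2,000/well; 6 h settle at 37 C/5% CO2; pin-tool compound transfer in DMSO; 17.5 h at 37 C; CellTiter-Fluor, 30 min; fluorescence intensity.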

[2] = biological target: Luciferin 4-monooxygenase (Photinus pyralis) (UniProt P08659); assay: qHTS assay to identify small molecule inhibitors of firefly luciferase (AID 1224835); note: nearly all actives have a fitted effect of over 25% in size; note: potency is the fitted concentration of half-maximal effect
How it was run: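 Biochemical qHTS: compounds run as interplate titrations against purified firefly enzyme, with D-luciferin and ATP each at its KM concentration. Light output recorded by CCD imaging.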

[3] = qHTS assay to identify small molecule agonists of the constitutive androstane receptor (CAR) signaling pathway - cell viability counter screen (AID 1224836); note: nearly all actives have a fitted effect of over 45% in size
How it was run: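 HepG2 cells stably carrying hCAR and a CYP2B6-2.2kb reporter were plated 4 h, then given compounds at 15 concentrations plus PK11195 (final 0.75 uM). After 23 h at 37 C, viability was read by CellTiter-Fluor fluorescence.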

[4] = biological target: Nuclear receptor subfamily 1 group I member 3 (Homo sapiens) (UniProt Q14994); assay: qHTS assay to identify small molecule antagonists of the constitutive androstane receptor (CAR) signaling pathway (AID 1224838); note: nearly all actives have a fitted effect of over 40% in size; note: potency is the fitted concentration of half-maximal effect
How it was run: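 Antagonist mode used CITCO at a final 50 nM to activate CAR in human hepatoma HepG2 cells carrying stable hCAR and a 2.2 kb CYP2B6 promoter-luciferase construct. Compounds were tested at 15 concentrations over 24 h, with luminescence as the end point.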

[5] = biological target: Nuclear receptor subfamily 1 group I member 3 (Homo sapiens) (UniProt Q14994); assay: qHTS assay to identify small molecule agonists of the constitutive androstane receptor (CAR) signaling pathway (AID 1224839); note: nearly all actives have a fitted effect of over 15% in size; note: potency is the fitted concentration of half-maximal effect
How it was run: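 HepG2 cells stably expressing hCAR and a CYP2B6-2.2kb luciferase reporter were treated with compounds at 15 concentrations plus 0.75 uM PK11195 (final) for 24 h at 37 C; luminescence was read after ONE-Glo addition.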

[6] = qHTS assay to identify small molecule antagonists of the estrogen related receptor signaling pathway with the pleiotropic PPARgamma coactivator (PGC) from Tox21 10K library - cell viability counter screen (AID 1224840; active = well fitted cell-killing curve with a large enough effect in the repeat runs, not every such curve was filed as active; note: nearly all actives have a fitted effect of over 40% in size; note: potency is the fitted concentration of half-maximal effect)
How it was run: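 Multiplexed viability counter screen in the PGC/ERR cell line: cells treated with DMSO-dissolved compounds for 17.5 hours at 37 C, then viability measured as CellTiter-Fluor fluorescence.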

[7] = biological target: Thyrotropin receptor (Homo sapiens) (UniProt P16473); assay: qHTS assay to identify small molecule agonists of the thyroid stimulating hormone receptor (TSHR) signaling pathway (AID 1224843; calls by dose curve; note: nearly all actives have a fitted effect of over 45% in size)
How it was run: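 HEK293/TSHR, 800 cells/well; cpd 30 min RT; add cAMP-d2 + anti-cAMP-cryptate, 1 h RT; fluorescence read on plate reader. 15-pt titration, n=3.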

[8] = qHTS assay to identify small molecule agonists of the hypoxia (HIF-1) signaling pathway - cell viability counter screen (AID 1224844; calls by dose curve; note: nearly all actives have a fitted effect of over 50% in size)
How it was run: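 Cytotoxicity was measured in parallel with the HRE-driven beta-lactamase readout: after 17 hrs of compound exposure at 37C, HRE-bla ME-180 cells received CellTiter-Glo and luminescence was recorded 30 min later.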

[9] = qHTS assay to identify small molecule agonists of H2AX (AID 1224845; active = well fitted activation curve with a large enough effect in the signal ratio in the repeat runs, not every such curve was filed as active; the % refers to the signal ratio)
How it was run: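 Wild-type CHO-K1 cells, plated overnight, exposed 3hr at 37C to 15 concentrations (0.76% DMSO final). Lysed, then HTRF anti-pH2AX (S139) cryptate and anti-H2AX-d2 antibodies, 24 hr room temperature; 665/620 nm emission read.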

[10] = qHTS assay to identify small molecule agonists of the hypoxia (HIF-1) signaling pathway (AID 1224846; active = well fitted activation curve with a large enough effect in the signal ratio in the repeat runs, not every such curve was filed as active; the % refers to the signal ratio)
How it was run: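 Compounds from the Tox21 10K library, dissolved in DMSO, are tested for induction of a hypoxia response element–controlled beta-lactamase reporter in ME-180 cells. Exposure lasts 17 hrs at 37C after a 5 hr settling period, followed by CCF4-AM FRET substrate.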

[11] = qHTS assay to identify small molecule agonists of H2AX - cell viability counter screen (AID 1224847; calls by dose curve; note: nearly all actives have a fitted effect of over 30% in size; note: potency is the fitted concentration of half-maximal effect)
How it was run: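 Wild-type CHO-K1 cells (10% FBS medium) were plated overnight at 37C, exposed to compounds at 15 concentrations for 3 hr at 37C (0.76% DMSO final), and viability was read as CellTiter-Glo luminescence after 30 min at room temperature.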

[12] = qHTS RealTime-Glo MT Cell Viability Assay in HepG2 cells - 24 hour (AID 1224867); note: nearly all actives have a fitted effect of over 50% in size
How it was run: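 Compound treatment began 5 h after plating HepG2 cells (600/well) with NanoLuc luciferase and prosubstrate. Plates stayed at 37 C for 40 h; luminescence was captured at six time points, 0 h through 40 h.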

[13] = qHTS RealTime-Glo MT Cell Viability Assay in HEK293 cells - 32 hour (AID 1224868); note: top concentration of the series differs between compounds; nearly all actives have a fitted effect of over 50% in size
How it was run: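 Quantitative high-throughput screen of the Tox21 10K library in HEK293: cells and RealTime-Glo reagents plated together, compound added at 5 h, luminescence monitored through 40 h at 37 C.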

[14] = A CellTox Green Cytotoxicity Assay to monitor cytotoxicity in HEK293 cells - 0 hour (AID 1224869); note: nearly all actives have a fitted effect of over 50% in size
How it was run: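 Cells (HEK293, 600/well) and dye reagent are dispensed together. After 5 h at 37 C, 23 nL compound is pinned in. Plates stay at 37 C for 40 h with fluorescence read at 0h, 8h, 16h, 24h, 32h and 40h.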

[15] = qHTS RealTime-Glo MT Cell Viability Assay in HepG2 cells - 40 hour (AID 1224870); note: nearly all actives have a fitted effect of over 50% in size
How it was run: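 HepG2 cells (600/well) mixed with RealTime-Glo MT reagent, settled 5 h at 37 C/5% CO2 before compound addition. Nonlytic NanoLuc luminescence from viable-cell prosubstrate reduction read repeatedly during 40 h treatment at 37 C.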

[16] = qHTS assay to identify small molecule antagonists of the estrogen related receptor signaling pathway with the pleiotropic PPARgamma coactivator (PGC) from Tox21 10K library (AID 1224841; call rule not given here)
How it was run: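 Steps: plate 2,000 PGC/ERR cells per well; incubate 6 h at 37 C with 5% CO2; transfer compounds from DMSO stocks by pin tool; incubate 18 h at 37 C; add One-Glo; measure luminescence 30 min later.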

[17] = qHTS assay to identify small molecule agonists of the estrogen related receptor signaling pathway with the pleiotropic PPARgamma coactivator (PGC) from Tox21 10K library (AID 1224842); note: nearly all actives have a fitted effect of over 15% in size
How it was run: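 PGC/ERR reporter cell line, 2,000 cells per well, incubated 6 h at 37 C before 23 nL compound in DMSO was added. After 18 h at 37 C, One-Glo luminescence read following 30 min at room temperature.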

[18] = qHTS assay to identify small molecule agonists of the estrogen related receptor (ERR) signaling pathway from Tox21 library (AID 1224849; calls by dose curve; note: nearly all actives have a fitted effect of over 15% in size); details: ERR reporter cell line, ONE-Glo luciferase, 18 h; at 92.4 µM (top of the series) unless noted
How it was run: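 Cells carrying the ERR reporter were plated and allowed to settle for 6 h, exposed to library compounds for 18 h at 37 C, then lysed with ONE-Glo and luminescence measured.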

[19] = qHTS assay to identify small molecule antagonists of the constitutive androstane receptor (CAR) signaling pathway - cell viability counter screen (AID 1224837); note: nearly all actives have a fitted effect of over 45% in size
How it was run: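 Viability was measured with CellTiter-Fluor in a HepG2 line carrying stably transfected hCAR and a CYP2B6-2.2kb construct. Cells were exposed for 23 hr at 37 C to 15 compound concentrations with 50 nM CITCO as agonist.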

[20] = qHTS assay to identify small molecule antagonists of the estrogen related receptor (ERR) signaling pathway from Tox21 library (AID 1224848); note: nearly all actives have a fitted effect of over 50% in size
How it was run: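 Compounds dissolved in DMSO are pin-transferred onto ERR reporter cells (2,000 per well) that have settled for 6 h at 37 C. Plates then incubate 18 h at 37 C before ONE-Glo luciferase reagent and a luminescence read 30 min later.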
% is set by controls: 0 for no effect and ±100 for the full control effect.

Chain of Thyrotropin receptor (Homo sapiens) (P16473 whole entry, looked up): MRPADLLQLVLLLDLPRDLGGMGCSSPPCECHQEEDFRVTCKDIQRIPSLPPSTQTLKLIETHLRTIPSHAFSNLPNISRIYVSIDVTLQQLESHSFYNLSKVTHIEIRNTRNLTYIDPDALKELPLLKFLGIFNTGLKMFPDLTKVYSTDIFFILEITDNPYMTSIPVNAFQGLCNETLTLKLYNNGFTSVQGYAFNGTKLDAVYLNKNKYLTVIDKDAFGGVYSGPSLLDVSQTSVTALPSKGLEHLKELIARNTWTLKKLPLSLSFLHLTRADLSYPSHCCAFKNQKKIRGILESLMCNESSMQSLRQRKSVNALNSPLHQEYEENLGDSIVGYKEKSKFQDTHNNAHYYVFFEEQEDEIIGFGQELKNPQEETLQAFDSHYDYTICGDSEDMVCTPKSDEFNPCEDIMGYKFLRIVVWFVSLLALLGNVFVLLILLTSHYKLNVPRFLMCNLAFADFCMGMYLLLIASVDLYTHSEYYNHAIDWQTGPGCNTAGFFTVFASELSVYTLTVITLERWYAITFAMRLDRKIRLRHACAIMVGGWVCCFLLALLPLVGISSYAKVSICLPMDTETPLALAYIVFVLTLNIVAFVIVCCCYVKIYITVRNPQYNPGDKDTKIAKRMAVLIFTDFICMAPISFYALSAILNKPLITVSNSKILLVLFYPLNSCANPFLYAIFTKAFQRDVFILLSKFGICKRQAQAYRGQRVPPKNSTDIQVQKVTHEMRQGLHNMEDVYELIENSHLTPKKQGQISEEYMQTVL
Chain of Nuclear receptor subfamily 1 group I member 3 (Homo sapiens) (Q14994 whole entry, looked up): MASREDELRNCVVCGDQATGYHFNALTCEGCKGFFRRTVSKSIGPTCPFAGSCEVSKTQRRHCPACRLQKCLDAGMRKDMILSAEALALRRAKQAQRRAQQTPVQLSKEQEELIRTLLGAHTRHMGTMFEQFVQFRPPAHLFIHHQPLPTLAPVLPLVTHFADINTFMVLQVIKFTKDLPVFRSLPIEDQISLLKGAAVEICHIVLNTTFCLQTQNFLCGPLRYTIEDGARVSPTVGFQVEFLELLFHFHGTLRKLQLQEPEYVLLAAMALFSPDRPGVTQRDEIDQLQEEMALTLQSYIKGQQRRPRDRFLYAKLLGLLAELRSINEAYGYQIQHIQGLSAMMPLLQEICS
Chain of Luciferin 4-monooxygenase (Photinus pyralis) (P08659 whole entry, looked up): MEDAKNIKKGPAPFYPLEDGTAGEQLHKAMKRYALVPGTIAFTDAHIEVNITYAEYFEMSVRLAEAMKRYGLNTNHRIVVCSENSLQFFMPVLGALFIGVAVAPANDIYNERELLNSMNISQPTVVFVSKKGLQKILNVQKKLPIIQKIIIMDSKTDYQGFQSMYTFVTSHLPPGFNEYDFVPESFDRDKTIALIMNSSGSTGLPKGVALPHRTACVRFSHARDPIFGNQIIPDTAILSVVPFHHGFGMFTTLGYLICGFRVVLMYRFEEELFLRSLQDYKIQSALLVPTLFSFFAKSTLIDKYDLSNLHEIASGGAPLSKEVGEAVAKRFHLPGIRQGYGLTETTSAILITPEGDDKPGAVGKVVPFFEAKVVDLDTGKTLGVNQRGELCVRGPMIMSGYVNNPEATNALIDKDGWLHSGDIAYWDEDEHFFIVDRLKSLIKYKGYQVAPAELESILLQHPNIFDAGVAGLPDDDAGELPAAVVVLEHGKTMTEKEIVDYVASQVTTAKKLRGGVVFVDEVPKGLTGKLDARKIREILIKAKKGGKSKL

CC(C)[N+](=O)[O-]
inactive: Potency [1] | Potency [2] | Potency [3] | Potency [4] | Potency [5] | Potency [6] | Potency [7] | Potency [8] | Potency [9] | outcome [10] | Potency [11] | Potency [12] | Potency [13] | Potency [14] | Potency [15]

CC(C)CP(=S)(S)CC(C)C
active: Potency [4] 3.44 µM | Potency [6] 2.73 µM
inactive: Potency [1] | Potency [2] | Potency [3] | Potency [5] | Potency [7] | Potency [9] | outcome [10] | Potency [11] | Potency [12] | Potency [13] | Potency [14] | Potency [15]

COC(=O)C(C)Oc1ccc(Oc2ccc(Cl)cc2Cl)cc1 (stereo not drawn)
inactive: Potency [1] | Potency [2] | Potency [3] | Potency [4] | Potency [5] | Potency [6] | Potency [16] | outcome [17] | Potency [8] | Potency [9] | outcome [10] | Potency [11] | activity change, positive = activation [18] -14.6% | Potency [12] | Potency [13] | Potency [14]

CCOC(=O)N(C)C(=O)CSP(=S)(OCC)OCC
inactive: Potency [1] | Potency [2] | Potency [3] | Potency [8] | Potency [9] | outcome [10] | Potency [11] | Potency [12] | Potency [13] | Potency [15]
active: Potency [5] 34.4 µM

CC1CCC(=O)O1 (stereo not drawn)
inactive: Potency [1] | Potency [2] | Potency [3] | Potency [19] | Potency [16] | outcome [17] | Potency [8] | Potency [9] | outcome [10] | Potency [11] | activity change, positive = activation [18] -6.79% | Potency [12] | Potency [13] | Potency [14] | Potency [15]

c1coc(-c2nc3ccccc3[nH]2)c1
inactive: Potency [1] | Potency [3] | Potency [4] | Potency [6] | Potency [8] | Potency [9] | outcome [10] | Potency [12] | Potency [14] | Potency [15]
active: Potency [2] 28.3 µM | Potency [5] 7.7 µM | Potency [11] 80 µM

O=[N+]([O-])c1cccc(O)c1
inactive: Potency [1] | Potency [2] | Potency [3] | Potency [4] | Potency [5] | Potency [6] | Potency [7] | Potency [8] | Potency [9] | outcome [10] | Potency [12] | Potency [13] | Potency [15]

COC(=O)c1ccccc1S(=O)(=O)NC(=O)N(C)c1nc(C)nc(OC)n1
inactive: Potency [1] | Potency [2] | Potency [3] | Potency [4] | Potency [5] | Potency [6] | outcome [17] | Potency [8] | Potency [9] | outcome [10] | Potency [11] | Potency [20] | activity change, positive = activation [18] 6.39% | Potency [12] | Potency [13] | Potency [15]

OCCBr
inactive: Potency [1] | Potency [2] | Potency [3] | Potency [6] | Potency [7] | Potency [8] | Potency [9] | outcome [10] | Potency [11] | Potency [12] | Potency [13] | Potency [15]

[Cl][Sn]([Cl])([Cl])[Cl]
inactive: Potency [1] | Potency [2] | Potency [3] | Potency [4] | Potency [5] | Potency [6] | Potency [8] | Potency [9] | outcome [10] | Potency [11] | Potency [12] | Potency [15]

ClC(Br)Br
inactive: Potency [1] | Potency [2] | Potency [3] | Potency [4] | Potency [5] | Potency [6] | Potency [16] | outcome [17] | Potency [7] | Potency [8] | Potency [9] | outcome [10] | Potency [11] | activity change, positive = activation [18] 1.41% | Potency [12] | Potency [13] | Potency [14] | Potency [15]

C[C@]1(O)CC[C@H]2[C@@H]3CCC4=CC(=O)CC[C@]4(C)[C@@]3(F)[C@@H](O)C[C@@]21C
inactive: Potency [1] | Potency [2] | Potency [3] | Potency [6] | Potency [7] | Potency [8] | Potency [9] | outcome [10] | Potency [11] | Potency [12] | Potency [13] | Potency [14] | Potency [15]

O=C(O)c1ccc2[nH]cc(CCCCN3CC=C(c4ccccc4)CC3)c2c1
inactive: Potency [1] | Potency [2] | Potency [3] | Potency [4] | Potency [5] | Potency [6] | Potency [8] | Potency [9] | outcome [10] | Potency [11] | Potency [12] | Potency [13]

ClCCOCOCCCl
inactive: Potency [1] | Potency [2] | Potency [3] | Potency [4] | Potency [5] | Potency [6] | Potency [16] | outcome [17] | Potency [7] | Potency [8] | Potency [9] | outcome [10] | Potency [11] | activity change, positive = activation [18] -2.74% | Potency [12] | Potency [13] | Potency [14] | Potency [15]

COC(=O)c1c(C(F)F)nc(C(F)(F)F)c(C2=NCCS2)c1CC(C)C
inactive: Potency [1] | Potency [2] | Potency [3] | Potency [4] | Potency [6] | Potency [16] | outcome [17] | Potency [7] | Potency [8] | Potency [9] | outcome [10] | Potency [11] | activity change, positive = activation [18] 1.38% | Potency [12] | Potency [13]

CCCSP(=S)(OCC)Oc1ccc(Cl)cc1Cl (stereo not drawn)
active: Potency [5] 27.3 µM
inactive: Potency [1] | Potency [2] | Potency [3] | Potency [4] | Potency [6] | Potency [16] | outcome [17] | Potency [8] | outcome [10] | activity change, positive = activation [18] 2.16% | Potency [12] | Potency [13] | Potency [14] | Potency [15]

ClCC(Cl)Cl
inactive: Potency [1] | Potency [2] | Potency [3] | Potency [5] | Potency [6] | Potency [7] | Potency [8] | Potency [9] | outcome [10] | Potency [11] | Potency [12] | Potency [13] | Potency [14] | Potency [15]

CNC(=O)Oc1ccc(N(C)C)c(C)c1
inactive: Potency [1] | Potency [2] | Potency [3] | Potency [19] | Potency [16] | outcome [17] | Potency [7] | Potency [8] | Potency [9] | outcome [10] | Potency [11] | Potency [20] | Potency [12] | Potency [13] | Potency [14] | Potency [15]

Reference: PubChem BioAssay (Tox21)
